Shiga inhibitor – blocks Shiga toxin action in Vero cells. Vero cells, Shiga toxin protein synthesis inhibition reporter. inhibition, % at 38.7 µM. 290,000 tested, 9.2% active. AID 2315; in the data active means inhibition mostly above about 28%, no sharp cut-off; inactive means mostly below about 43%; further: 0% is about no effect
Pf growth 48h – P. falciparum growth inhibition at 48 hours (one generation); P. falciparum luciferase growth in erythrocytes, 48 h; Potency, µM (highest dose often 28.7 µM), without a hit: at the highest dose activity change, negative = inhibition, actives largely listed as inhibitors; 310,000 tested, 5.9% active; AID 504832; further: potency means the concentration at half of the fitted maximal effect; on the % scale 0 is the no-effect control and ±100 the full control effect
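Cell-based growth assay: transgenic P. falciparum expressing firefly luciferase, cultured in red cells within RPMI 1640 containing 0.5% w/v Albumax, 24 mM bicarbonate and gentamycin. A drop in luciferase activity indicates inhibition.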
Pf growth 96h – P. falciparum growth inhibition at 96 hour, primary screen for plastid delayed-death inhibitors. Potency, µM (doses to about 28.7 µM), without a hit: at the top dose activity change, negative = inhibition, most hits filed as inhibitors. AID 504834. P. falciparum luciferase reporter growth, 96 h. 320,000 tested, 6.9% active; further: potency means the concentration at half of the fitted maximal effect; on the % scale 0 is the no-effect control and ±100 the full control effect
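96 h incubation, 37 C, 5% CO2, of luciferase-reporter P. falciparum-infected RBCs (2% hematocrit, 0.05% parasitemia final) with test compounds; endpoint luminescence.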
HCMV inh – blocks human cytomegalovirus replication. activity change, negative = inhibition, % at 57.5 µM. 410,000 tested, 4.5% active. AID 1259415. HFF cells, HCMV-luciferase reporter, 72 h; active compounds read low; in the data active means activity change below about -60%; inconclusive means no clear call, values can overlap the other calls; inactive means above about -39%; further: on the % scale 0 is the no-effect control and ±100 the full control effect
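Cell-based, HFFs, 1000 cells/well, 16 h 37C; cpds in DMSO + HCMV-luc, MOI 1 PFU/cell; 72 h 37C; OneGlo luminescence after 5 min RT; norm. to buffer vs Salinomycin 10uM.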
Cycloheximide cs – counter-screen hit for Shiga toxin inhibitors, cycloheximide; cell reporter, cycloheximide protein synthesis inhibition counterscreen; max response, %; 300,000 tested, 12% active; AID 2314; in the data active means max response mostly above about 13%, no sharp cut-off; inactive means mostly below about 14%; further: read at 38.3 µM for the half of the compounds with a filed dose; 0% is about no effect
An asterisk follows results filed as active; u = inconclusive; x = not tested or not shown; [ ] = remark or other dose. Shown are actives, neighbours in structure and some others; about 20% of the full set was active somewhere. Unless noted, the call rests on the fitted dose curve; in most records, active means well fitted inhibition curve with a large enough effect; inconclusive means small, poorly fitted or top-dose-only effect, or another doubt; inactive means no such curve, though single readings can be large or run the other way.

SMILES	Shiga inhibitor	Pf growth 48h	Pf growth 96h	HCMV inh	Cycloheximide cs
COc1ccc(CCn2c(=S)[nH]c3ccc(N4CCOCC4)cc3c2=O)cc1OC	-7.1	10.4µM*	u	-17.3	-2.0
CC1CN(c2nc3ccccc3nc2SCC(=O)Nc2ccc(F)cc2)CC(C)O1 (centres undefined)	11.6	u	1.4%	-13.3	10.0
Cc1ccc(C)c(OCCCNC2CCCC2)c1C	16.2	11.7µM*	u	-6.5	-2.5
O=C(NNC(=O)c1cccnc1SCc1cccc([N+](=O)[O-])c1)c1ccccn1	-9.4	5.22µM*	98.4%	-99.6*	4.9
CC(C)(C)n1nnnc1C(c1ccc(F)cc1)N(Cc1ccc(F)cc1)Cc1ccco1 (centres undefined)	20.6	u	-16.0%	u	16.0*
COc1cc(/C=C2\SC(=S)NC2=O)ccc1OS(=O)(=O)c1ccccc1	33.5	-28.7%	211.3%	x	1.4
CC(=O)c1ccc(-c2csc(N3CCC(C(N)=O)CC3)n2)cc1	x	23.2%	15.0%	x	x
Cc1ccnc(NC(=O)C2CCN(S(=O)(=O)c3cccc(C(F)(F)F)c3)CC2)c1	38.9	u	u	-36.6	14.4*
COc1cc(S(=O)(=O)N(Cc2ccco2)C2CCCC2)ccc1-n1cnnn1	-6.8	u	8.5%	u	-4.4
O=[N+]([O-])c1cccc(-c2noc(COc3ccccc3)n2)c1	43.0	-12.4%	116.9%	20.9	27.1*
O=c1c2c3c(sc2nnn1Cc1ccc(F)cc1)CCCC3	x	x	x	-12.0	x
Cc1cc(C(=O)COC(=O)c2cccc(NS(C)(=O)=O)c2)c(C)n1CC1CCCO1 (centres undefined)	x	x	x	-27.0	x
CCOc1ccc(/C=N/NC(=O)c2ccccc2C)cc1CN1CC2CC(C1)c1cccc(=O)n1C2 (centres undefined)	x	3.7µM*	u	8.7	x
CCC(CO)Nc1nc(CN2CCCCC2)nc2scc(-c3ccccc3)c12 (centres undefined)	-5.4	u	u	-68.9*	-2.9
O=C(/C=C/c1ccco1)Nc1sc2c(c1C(=O)O)CCC2	51.6*	38.2%	64.9%	100.0	42.5*
CCN(CC)S(=O)(=O)c1cc([N+](=O)[O-])ccc1NNC(=O)Nc1ccc(Cl)c(Cl)c1	-13.7	x	-97.9%	-92.8*	6.3
N#C/C(=C\c1ccc(OCC(N)=O)cc1)c1ccccc1	88.3*	88.1%	11.9%	-30.3	39.2*
CC1(C(=O)NS(=O)(=O)c2cccc(Cl)c2)CCN1C(=O)C1(c2ccc(Cl)cc2)CC1 (centres undefined)	x	x	x	15.3	x
OCC[C@@H]1C[C@@H](O)[C@H](O)[C@]2(CCc3ccccc3CO2)O1	-5.1	41.5%	20.8%	-12.5	1.4
COC(=O)c1ccc(/C=C/C(=O)c2ccc(OC)c(OC)c2)cc1	22.1	10.4µM*	u	x	13.1
CCn1c(=O)cc(SCC(=O)N2CCN(c3cc(C)ccc3C)CC2)c2ccccc21	x	x	x	-8.0	x
Fc1cc(F)cc(NC(=S)Nc2ccccc2N2CCOCC2)c1	-14.3	-12.5%	-5.4%	-62.2*	-0.9
OCCC1CN(Cc2cccc3nonc23)CCN1Cc1ccsc1 (centres undefined)	12.0	9.7%	50.3%	25.0	-0.8
Ic1ccccc1CN[C@@H]1C2CCN(CC2)[C@@H]1C(c1ccccc1)c1ccccc1	x	2.62µM*	2.94µM*	-98.6*	x
Cn1cc(CCNC(=O)c2ccc3nc(Cc4ccccc4F)oc3c2)cn1	92.2*	64.0%	1.85µM*	99.0	30.0*
SMILES	Shiga inhibitor	Pf growth 48h	Pf growth 96h	HCMV inh	Cycloheximide cs
CCc1ccc(NC(=S)Nn2cnnc2)cc1	-15.4	17.3%	9.1%	38.7	11.4
NCC1CCC(C(=O)Oc2ccc(CCC(=O)O)cc2)CC1 (centres undefined)	x	-16.5%	-2.8%	u	x
CC1CCCCN1CCNC(=O)c1ccc2c(=O)n(Cc3ccc(Cl)cc3)c(=S)[nH]c2c1 (centres undefined)	-3.2	3.7µM*	8.2%	-27.3	1.4
O=CN1CCN(C(=O)C(=O)c2cn(CC(=O)N3CCCCC3)c3ccccc23)CC1	-4.9	-14.0%	8.5%	6.0	-3.4
COc1ccc(NC(=O)C2CCCN(c3ncccn3)C2)cc1 (centres undefined)	92.2*	59.3%	-2.6%	89.4	29.7*
O=c1ccsc2ccccc12	x	x	x	59.3	x
CCOc1cc(Br)c(COc2ccc(C)nc2[N+](=O)[O-])cc1OCC	-1.2	u	u	-90.4*	-3.5
O=C(Nc1nc(COc2ccccc2)cs1)C12CC3CC(CC(C3)C1)C2	27.2	x	u	-84.0*	19.0
CCOc1ccc(CNC(=O)c2cc3c(s2)-c2ccccc2OC3)cc1	x	x	x	-10.8	x
COc1ccc(C(=O)C=CNNC(=O)c2ccc(Cl)cc2)cc1	x	u	3.5%	14.4	15.7*
CC12CCC(=O)C=C1C(O)CC1C2CCC2(C)C1CCC2(O)C(=O)CO (centres undefined)	x	x	x	-38.1	x
O=C(CNS(=O)(=O)c1ccccc1)OCC(=O)c1ccc(OC(=O)c2ccccc2)cc1	32.1*	6.7%	-1.0%	3.9	15.2*
Cc1cccc(NS(=O)(=O)c2ccc(-c3ccc(=O)[nH]n3)o2)c1	-8.9	-1.2%	-4.3%	10.1	0.3
O=C(Nc1cccc(-c2cnc3ccccc3n2)c1)c1cccc(NC(=O)c2ccco2)c1	46.5*	x	x	133.2	43.4*
COc1cc(Cl)c(C)cc1NC(=O)c1ccccc1NC(=O)CN1CCOCC1	-3.7	u	u	10.8	-1.1
CCOC(=O)c1cnc2c(ccc3ccccc32)c1NCCO	38.4*	13.7%	u	8.4	11.9
COc1ccc(C(=O)/C=C2/c3ccccc3CC(C)(C)N2C)cc1	60.2	27.0%	138.3%	5.6	25.4
CCOc1ccc(S(=O)(=O)N2CCOCC2)cc1NC(=O)CSCC(=O)Nc1ccc(OC)cc1	x	x	x	-7.7	x
COc1ccc(C(=O)NCc2cccnc2)cc1S(=O)(=O)N1CCCc2ccccc21	29.6	u	u	u	19.4*

Bioassay records (PubChem BioAssay)
